# Measurements from PubChem BioAssay (Tox21).
# Results filed as inconclusive are left out. Where a call stands in place of a potency, no number is given. Active and inactive are the calls of the source. Calls come from the whole dose curve; as a rule, active = well fitted inhibition curve with a large enough effect in the repeat runs; inconclusive = weak or mixed curves, or effect the other way; inactive = no such curve, though single readings can be large or run the other way.
# Target: Nuclear receptor subfamily 1 group I member 3 (Homo sapiens) (UniProt Q14994)
# Sequence (Q14994 whole entry, looked up): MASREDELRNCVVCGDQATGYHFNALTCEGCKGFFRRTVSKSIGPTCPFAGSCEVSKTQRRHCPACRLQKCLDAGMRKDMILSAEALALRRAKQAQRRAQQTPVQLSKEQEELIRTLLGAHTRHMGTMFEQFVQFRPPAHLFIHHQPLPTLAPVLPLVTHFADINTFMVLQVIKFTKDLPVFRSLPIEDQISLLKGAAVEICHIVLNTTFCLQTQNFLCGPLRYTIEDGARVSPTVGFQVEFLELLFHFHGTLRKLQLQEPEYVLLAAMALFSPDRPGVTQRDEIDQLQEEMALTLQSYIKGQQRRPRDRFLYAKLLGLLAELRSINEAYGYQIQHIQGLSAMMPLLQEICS
# Test: qHTS assay to identify small molecule antagonists of the constitutive androstane receptor (CAR) signaling pathway (AID 1224838);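 note: HepG2 cells stably expressing hCAR with CYP2B6 luciferase reporter stimulated by CITCO; nearly all actives have a fitted effect of over 40% in size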
# Conditions: HepG2-CYP2B6-hCAR luciferase, CITCO-stimulated, 24 h; series mostly up to 92.4 µM
# Text: U.S. Tox21 Program National Center for Advancing Translational Sciences [NCATS] NIH Chemical Genomics Center [NCGC] U.S. Environmental Protection Agency [EPA] National Institutes of Environmental Health Sciences [NIEHS] National Toxicology Program [NTP] U.S. Food and Drug Administration [FDA] Tox21 Assay Overview: The constitutive androstane receptor (CAR) is a nuclear receptor which regulates multiple drug metabolizing enzymes (DMEs) and transporters. Activating CAR will generally increase the transcription and subsequent translation of CYP2B6 and CYP3A4. These two DMEs represent about 50% of the drug metabolizing potential in the body. When CAR is deactivated, the metabolizing potential in the body will decrease, subsequently increasing the toxicity in the body or lowering the therapeutic potential of a pro-drug. Recently, there have also been studies performed indicating CARs role in energy metabolism and cancer therapy. Therefore, inhibiting CARs activity could have a potential effect on diabetes and cancer. Identifying environmental toxins and compounds which modulate CAR, through the use of the Tox21 10K compound collection, will be an important step in determining the toxicity and potential therapeutic effects these factors will have on the human body.
# Tox21 Assay Protocol Summary: A double-stable (hCAR and CYP2B6-2.2kb) transfected cell line, derived from human hepatoma (HepG2) cells, was utilized for the duration of the quantitative high-throughput screens. The HepG2-CYP2B6-hCAR cells suspended in DMEM culture medium supplemented with 10% FBS, 5 ug/mL blasticidin, 0.5 mg/mL geneticin, 100 U/mL penicillin and 100 ug/mL streptomycin were dispensed at 2500 cells/4 uL/well in 1536-well white solid bottom plates using a Multidrop Combi. After the assay plates were incubated at 37 C/5% CO2 for 4 hrs, 23 nL of compounds at 15 concentrations (from 5-48 columns) or positive control (from 1 to 4 columns) were transferred to the assay plates using a Pintool station. One uL of CITCO, was added using a Flying Reagent Dispenser to generate a final concentration of 50 nM CITCO inside each well. After a 24 hr incubation period at 37 C/5% CO2, four uL of ONE-Glo reagent was added into the assay plates using a Flying Reagent Dispenser. After a 30 min incubation period at room temperature, the luminescence intensity in the assay plates was measured using a ViewLux plate reader.
# Potency is the fitted concentration of half-maximal effect.
row,Compound,Potency
1,CC(C)c1c(CN(C)C(C)Cc2ccccc2)n(C)n(-c2ccccc2)c1=O (stereo not given),inactive
2,COP(=S)(OC)Oc1nc(Cl)c(Cl)cc1Cl,inactive
3,S=C=NCCc1ccccc1,inactive
4,CC(C)Br,inactive
5,Cc1ccc(C)c2ccccc12,inactive
6,CC(Cc1ccc(OCC(=O)O)cc1)NCC(O)c1csc(C(F)(F)F)n1 (stereo not given),inactive
7,O=C(NC(=O)c1ccccc1Cl)Nc1ccc(OC(F)(F)F)cc1,inactive
8,Cc1cccc(Cc2cnc[nH]2)c1C,inactive
9,Nc1ccccc1-c1ccccc1,inactive
10,CC1=C2C[C@H]3[C@@H](CC=C4C[C@@H](O)CC[C@@]43C)[C@@H]2CC[C@]12O[C@@H]1C[C@H](C)CN[C@H]1[C@H]2C,inactive
11,COc1nc(C)nc(NC(=O)NS(=O)(=O)c2ccccc2Cl)n1,inactive
12,O=S1OCC2C(CO1)C1(Cl)C(Cl)=C(Cl)C2(Cl)C1(Cl)Cl (stereo not given),inactive
13,COC(=O)c1cc(Oc2ccc(Cl)cc2Cl)ccc1[N+](=O)[O-],inactive
14,COc1cnc(OC)n2nc(NS(=O)(=O)c3c(OCC(F)F)cccc3C(F)(F)F)nc12,inactive
15,CCOP(=O)(OCC)Oc1nc(Cl)c(Cl)cc1Cl,inactive
16,C[C@H]1[C@H](c2ccc(Cl)cc2)SC(=O)N1C(=O)NC1CCCCC1,inactive
17,CSC(=O)c1c(C(F)F)nc(C(F)(F)F)c(C(=O)SC)c1CC(C)C,inactive
18,NC1CCC(CC2CCC(N)CC2)CC1 (stereo not given),inactive
19,O=C(N[C@H]1N=C(c2ccccc2F)c2cccc3c2N(CC3)C1=O)c1cc2ccccc2[nH]1,inactive
20,CC(Cl)CCl (stereo not given),inactive

row,Compound,Potency
1,CC1CN1 (stereo not given),inactive
2,CC[C@]1(O)CC[C@H]2[C@@H]3CCC4=CCCC[C@@H]4[C@H]3CC[C@@]21C,33.5 µM (active)
3,O=c1[nH]c(Cl)c(Cl)cc1Cl,inactive
4,CCCCc1ccccc1,inactive
5,COc1ccc2c(c1OC)C(=O)O[C@@H]2[C@H]1c2cc3c(cc2CCN1C)OCO3,inactive
6,CC(C)NCC(O)c1ccccc1Cl (stereo not given),inactive
7,ClSC(Cl)(Cl)Cl,inactive
8,CC(C)C(Nc1ccc(C(F)(F)F)cc1Cl)C(=O)OC(C#N)c1cccc(Oc2ccccc2)c1 (stereo not given),inactive
9,COP(=O)(OC)Oc1ccc([N+](=O)[O-])cc1,inactive
10,O=S(=O)(O)F,inactive
11,O=c1c2ccccc2c(=O)c2c1cc(Cl)c1[nH]c3c([nH]c12)c(Cl)cc1c(=O)c2ccccc2c(=O)c13,inactive
12,BrCC(Br)(Br)Br,inactive
13,CC(Cc1ccc2c(c1)OCO2)NO (stereo not given),inactive
14,CCC1(CC)C(=O)N=C(O)NC1=O,inactive
15,CCO/N=C(\CC)C1=C(O)CC(c2c(C)cc(C)cc2C)CC1=O (stereo not given),inactive
16,C=Cc1cccc(CCl)c1,inactive
17,C=CC(=O)[O][Sn]([CH2]CCC)([CH2]CCC)[CH2]CCC,0.486 µM (active)
18,C#CCO,inactive
19,c1csc(-c2ccc(-c3cccs3)s2)c1,inactive
20,BrCCCBr,inactive
